Luciferase inh: Firefly luciferase inhibition profiling of diverse chemical library using quantitative high-throughput screening. purified P. pyralis luciferase, luminescence, biochemical. AID 1347043, 2019. Luciferin 4-monooxygenase (Photinus pyralis), P08659. hit rate 2.5% among 76,000. Potency, µM (series often up to 115 µM), most hits filed as inhibitors; note: % is set by controls: 0 for no effect and ±100 for the full control effect; nearly all actives have a fitted effect of over 65% in size
Target sequence (P08659 whole entry, looked up): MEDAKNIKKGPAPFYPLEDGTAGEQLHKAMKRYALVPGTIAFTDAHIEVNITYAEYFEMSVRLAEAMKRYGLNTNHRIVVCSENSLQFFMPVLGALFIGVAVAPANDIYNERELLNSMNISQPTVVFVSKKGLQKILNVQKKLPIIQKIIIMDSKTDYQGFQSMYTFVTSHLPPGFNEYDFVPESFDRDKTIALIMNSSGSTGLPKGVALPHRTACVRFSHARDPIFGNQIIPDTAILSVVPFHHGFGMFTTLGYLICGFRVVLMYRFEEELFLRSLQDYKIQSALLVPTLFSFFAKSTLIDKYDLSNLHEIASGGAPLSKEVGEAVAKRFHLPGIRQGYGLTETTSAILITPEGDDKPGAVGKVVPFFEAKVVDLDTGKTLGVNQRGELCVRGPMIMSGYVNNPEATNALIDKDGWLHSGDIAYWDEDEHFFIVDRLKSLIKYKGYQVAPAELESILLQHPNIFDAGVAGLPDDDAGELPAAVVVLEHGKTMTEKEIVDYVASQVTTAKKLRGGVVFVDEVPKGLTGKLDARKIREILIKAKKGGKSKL
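Purified P. pyralis luciferase (10nM final) in 50mM Tris acetate pH 7.5, 10mM Mg acetate, 0.01% Tween-20, 0.05% BSA with 10uM D-luciferin and 10uM ATP. Compounds titrated qHTS. Luminescence imaged on CCD.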
GPT2 inh: Primary qHTS assay for inhibitors of Glutamate pyruvate transaminase 2 (GPT2); AID 1671188, 2021; hit rate 0.25% among 100,000; Potency, µM (doses to about 57.7 µM), for inactives: at the highest dose activity change, negative = inhibition, most hits filed as inhibitors; Alanine aminotransferase 2 (Homo sapiens), Q8TD30; Recombinant GPT2, coupled pyruvate oxidase/HRP Amplex Red fluorescence; note: % is set by controls: 0 for no effect and ±100 for the full control effect; nearly all actives have a fitted effect of over 60% in size
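Recombinant GPT2 (10ng/uL) with 250uM a-KG and 2mM L-alanine, 30 min at room temperature, in HEPES pH 7.5 buffer. Pyruvate detected by pyruvate oxidase/HRP/Amplex Red fluorescence after 30 min in the dark; AOA (50uM) as positive control.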
3T3 cytotox: Cytotoxic Profiling in NIH 3T3 Cell Line of Diverse Libraries Using Quantitative High-Throughput Screening. Potency, µM (series often up to 96.7 µM), inactives show at the highest dose activity change, negative = cytotoxicity, actives largely listed as inhibitors. NIH 3T3 viability, CellTiter-Glo ATP luminescence, 48-72 h. hit rate 4.3% among 94,000; note: % is set by controls: 0 for no effect and ±100 for the full control effect; nearly all actives have a fitted effect of over 55% in size
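Mouse fibroblast NIH 3T3 cells, 400 per well, received compound via pintool and were incubated for 48 or 72 hr prior to CellTiter-Glo ATP luminescence measurement.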
hNpr1 antagonist: Natriuretic polypeptide receptor (hNpr1) antagonism - Primary qHTS; HEK293 hNpr1 GloSensor cGMP, ANP-stimulated luminescence; Potency, µM (top dose mostly 46.3 µM), for inactives: top-dose activity change, negative = inhibition, usual class: inhibitors; hit rate 1.6% among 76,000; AID 1347048, 2019; calls by dose curve; note: % is set by controls: 0 for no effect and ±100 for the full control effect; nearly all actives have a fitted effect of over 60% in size
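Compound pre-incubated 30 min at room temperature on GloSensor-loaded HEK293 cells stably carrying hNpr1 and the pGS-40F cGMP biosensor. Stimulation uses hNppA at 0.1 nM final; luminescence is taken at baseline and 20 min post-agonist.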
HEK cytotox: Cytotoxic Profiling in HEK 293 Cell Line of Diverse Libraries Using Quantitative High-Throughput Screening; HEK 293 viability, ATP luminescence (CellTiter-Glo), 48-72 h; hit rate 6.6% among 94,000; Potency, µM (top dose mostly 115 µM), for the others: at the top dose activity change, negative = cytotoxicity, usual class: inhibitors; AID 1345083, 2018; note: % is set by controls: 0 for no effect and ±100 for the full control effect; nearly all actives have a fitted effect of over 60% in size
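qHTS cytotoxicity; HEK 293, 250 cells/well; compound pinned; 48 or 72 hr, 37 degree Celsius, 5% CO2, 95% humidity; CellTiter-Glo, 10 min RT; luminescence (ATP).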
Npr1 antag conf: Natriuretic polypeptide receptor (hNpr1) antagonism - Confirmation. hit rate 76% among 1,400. Potency, µM (top dose mostly 57.6 µM), without a hit: at the top dose activity change, negative = inhibition, actives largely listed as inhibitors. AID 1347044, 2019. shares compounds with hNpr1 antagonist. HEK293 hNpr1 cGMP GloSensor luminescence, ANP-stimulated; calls by dose curve; note: nearly all actives have a fitted effect of over 70% in size
NPR2 antag: Natriuretic polypeptide receptor (hNpr2) antagonism - Subtype selectivity assay; shares compounds with hNpr1 antagonist; hit rate 67% among 1,400; Potency, µM (titrated, usually from 57.6 µM), without a hit: at the top dose activity change, negative = inhibition, most hits filed as inhibitors; HEK293 hNpr2 GloSensor cGMP luminescence, CNP-stimulated; calls by dose curve; note: nearly all actives have a fitted effect of over 70% in size
FLuc inh counter: Natriuretic polypeptide receptor (hNpr1) antagonism - Confirmation firefly luciferase (FLuc) inhibition counterscreen; shares compounds with hNpr1 antagonist; purified FLuc enzyme, luminescence, Km substrate; Potency, µM (titrated, usually from 57.6 µM), for the others: top-dose activity change, negative = inhibition, most hits filed as inhibitors; hit rate 0.7% among 1,400; note: series mostly up to about 58 µM; 0% is about no effect
GloSensor ctrl: Natriuretic polypeptide receptor (hNpr1) antagonism - Counterscreen GloSensor control cell line; shares compounds with hNpr1 antagonist; Potency, µM (doses to about 57.6 µM), inactives show at the top dose activity change, negative = inhibition, usual class: inhibitors; hit rate 69% among 1,400; HEK293 GloSensor cGMP, SNP-stimulated, luminescence; calls by dose curve; note: % is set by controls: 0 for no effect and ±100 for the full control effect; nearly all actives have a fitted effect of over 70% in size
* marks the source's active call; other numbers are inactive results; [ ] = another dose, or the depositor's remark. In the library only some 10% were active in any assay of this set; here they are far more common. Unless noted, calls come from the whole dose curve; as a rule, active = well fitted curve in the direction sought with a large enough effect; inconclusive = small, poorly fitted or top-dose-only effect, or another doubt; inactive = no such curve, though single readings can be large; an effect the other way counts as inactive or inconclusive. Potency is the fitted concentration of half-maximal effect.

How did Cc1ccccc1C(=O)N1CCC2(CC1)N=C(c1ccc(Br)cc1)NO2 do in these assays?
Luciferase inh: inactive; GPT2 inh: inactive; 3T3 cytotox: inconclusive; hNpr1 antagonist: 14.1µM*; HEK cytotox: inconclusive; Npr1 antag conf: 27.3µM*; NPR2 antag: 24.3µM*; FLuc inh counter: 1.7%; GloSensor ctrl: 24.3µM*

What do the screens show for `CC1=NS(=O)(=O)N(C)C=C1C(=O)OCc1noc(-c2ccccc2F)n1`?
Luciferase inh: inactive; GPT2 inh: 3.8%; 3T3 cytotox: inconclusive; hNpr1 antagonist: 11.2µM*; HEK cytotox: -32.2%; Npr1 antag conf: 19.3µM*; NPR2 antag: 17.2µM*; FLuc inh counter: -13.0%; GloSensor ctrl: 13.7µM*

How did COc1ccc(OC)c(NC(=O)Cn2c(N3CCC(C)CC3)nc(C)cc2=O)c1 do in these assays?
Luciferase inh: inactive; GPT2 inh: 3.1%; 3T3 cytotox: inconclusive; hNpr1 antagonist: 12.6µM*; HEK cytotox: inconclusive; Npr1 antag conf: 21.7µM*; NPR2 antag: 21.7µM*; FLuc inh counter: 3.9%; GloSensor ctrl: 24.3µM*

What do the screens show for `CC(C)NC(=O)c1nc(-c2ccc(Cl)nc2)c2cnccn12`?
GPT2 inh: -4.3%; 3T3 cytotox: -27.0%; HEK cytotox: -13.8%

What do the screens show for `COc1cc(-c2onc(C)c2C(=O)NCCc2cccs2)cc(OC)c1OC`?
Luciferase inh: inactive; GPT2 inh: 2.3%; 3T3 cytotox: -17.7%; hNpr1 antagonist: 2.1%; HEK cytotox: -6.4%

Results for CCc1noc(CC2CCOC3(CCN(S(=O)(=O)c4ccc(C(C)C)cc4)CC3)C2)n1 (stereo not given) ?
Luciferase inh: inactive; GPT2 inh: -9.8%; 3T3 cytotox: inconclusive; hNpr1 antagonist: 10µM*; HEK cytotox: inconclusive; Npr1 antag conf: 17.2µM*; NPR2 antag: 19.3µM*; FLuc inh counter: -2.4%; GloSensor ctrl: 12.2µM*

How did CSc1ccc(CNC(=O)C2CCN(c3cc(C(F)(F)F)ncn3)CC2)cc1 do in these assays?
Luciferase inh: inactive; GPT2 inh: 4.0%; 3T3 cytotox: inconclusive; hNpr1 antagonist: 12.6µM*; HEK cytotox: inconclusive; Npr1 antag conf: 19.3µM*; NPR2 antag: 21.7µM*; FLuc inh counter: 4.2%; GloSensor ctrl: 15.3µM*

Results for Cc1cccc(Nc2nc(N)nc(CN3CCOCC(O)C3)n2)c1 (stereo not given) ?
Luciferase inh: inactive; GPT2 inh: -9.7%; 3T3 cytotox: -17.1%; hNpr1 antagonist: -11.8%; HEK cytotox: -28.5%

Screens (PubChem)
